Assay outcomes deposited in PubChem by University of Kansas High Throughput Screening Laboratory.
Many of the other results were omitted from the sample, so hits are more common in it than they were.
Pf apPOL inh: Pf-apPOL DNA polymerase inhibition; inhibition, % at 10 µM; Recombinant Pf-apPOL, molecular beacon fluorescence, 1.5 h; hit rate 0.25% among 210,000
mHTT-CaM PPI inh: disrupts binding of mutant huntingtin to calmodulin. hit rate 3.6% among 190,000. AlphaScreen His-mHTT/GST-CaM binding, luminescence. inhibition, % at 15 µM;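 further: 0% = both proteins with DMSO and 100% = one protein alone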
Active calls of the source: *; i = inactive; . = no result given; + = active, no number. No stated cut-off is given here; in the data, active means inhibition above about 50%; inactive means the rest.

SMILES	Pf apPOL inh	mHTT-CaM PPI inh
CCS(=O)(=O)N1CCN(c2nc(C)nc(C)c2Cc2ccc(Cl)cc2)CC1	0.9	53.2*
CSc1ccc(C2C(C#N)=C(N)Oc3cc(N(C)C)ccc32)cc1 (configuration not stated)	-4.0	42.1
Cc1cc2c(C(C)C)c(O)c(O)c(C=NCSN)c2c(O)c1-c1c(C)cc2c(C(C)C)c(O)c(O)c(C=NCSN)c2c1O	.	100.3*
CCc1onc(C)c1C1CCCN1Cc1ccc(N(CC)CC)cc1 (configuration not stated)	0.1	67.4*
O=S(=O)(c1ccc2c(c1)CCCC2)N1CCCn2nc(-c3ccncc3)cc2C1	-2.8	22.5
COc1cccc2sc(N3CCN(c4ccccc4)CC3)nc12	-17.8	-15.2
O=[N+]([O-])C(/C=C(\Cl)[N+](=O)[O-])=C1N(c2ccccc2)CCN1c1ccccc1	-4.0	30.0
COc1cc(/C=C2/C(=O)ON=C2C)ccc1OCC(C)C	-6.8	16.0
O=C(Nc1ccccc1)C1CCN(c2ccc3ccccc3c2)C1=O (configuration not stated)	-2.8	2.8
Cc1ccc(CN2CCC3(CC2)N=C(c2ccccc2)C(=O)N3)cc1	-7.3	53.5*
CCSc1nnc(NC(=O)C(CC)CC)s1	-9.4	-3.4
COc1ccc(C2/C=C\CN(C(=O)C3CCCC3)[C@@H](C)C(=O)N2Cc2ccc(F)cc2)cc1 (some centres not stated)	-1.8	42.6
O=C(c1ccc(S(=O)(=O)N2CCCCC2)cc1)N1CCN(c2ccccc2)CC1	-20.7	100.2*
N#CC(C#N)=C1C(Cl)=C(N2CCCCC2)c2ccccc21	3.4	56.0*
COCCN=C1Nc2ccccc2CNC12CCN(C(=O)Cc1cccc(C)c1)C2 (configuration not stated)	-3.4	19.6
COCCN(CCOC)S(=O)(=O)CCNC(=O)c1ccccc1	7.9	10.1
CC(=O)Nc1cccc(N2CC(C(=O)Nc3ccc(F)cc3C)CC2=O)c1 (configuration not stated)	87.3*	4.5
Cc1ccc(S(=O)(=O)N2C=Cc3ccccc3C2c2c[nH]c3ccccc23)c(C)c1 (configuration not stated)	11.9	55.0*
O=C(C1CC1)N1CCc2cc(Br)cc(S(=O)(=O)NCCN3CCOCC3)c21	-7.5	-4.0
NS(=O)(=O)c1ccc(NC(=O)Cc2ccc(Br)cc2)cc1	-8.4	0.4
COc1cc2c(cc1/C=C1\NC(=O)N(Cc3ccc(F)cc3)C1=O)OCO2	-8.6	-4.0
COc1ccc(CNC(=O)c2cnn3c(C)c(Cc4cc(C)ccc4C)c(C)nc23)cc1	-4.5	-1.0
Oc1ccc(Cl)cc1C1=NNC(c2cccs2)C1 (configuration not stated)	-1.2	51.7*
CCc1onc(C)c1C1CCCN1Cc1ccccc1OC (configuration not stated)	-1.1	-4.2
COc1cccc(N2CC(NC(=O)C34CC5CC(CC(C5)C3)C4)CC2=O)c1 (configuration not stated)	-4.9	-1.0
SMILES	Pf apPOL inh	mHTT-CaM PPI inh
Cc1cc(OCCNCCO)cc(C)c1Cl	-1.6	3.8
Cc1ccc(C)c(S(=O)(=O)N2CCN(C)CC2)c1	1.4	-2.8
CN(C)CC1CN(S(=O)(=O)C2CC2)CC12CCOCC2 (configuration not stated)	-6.6	-5.1
COCCN=C1Nc2ccccc2NC12CCCN(C(=O)c1cc(OC)cc(OC)c1)C2 (configuration not stated)	-2.3	0.1
CC(NC(=O)c1ccc(-c2ccnc(N3CCCC3)n2)cc1)c1cccnc1 (configuration not stated)	3.4	18.6
CC(=O)Nc1nc(-c2cc3cc(Cl)cc(Cl)c3oc2=O)cs1	97.7*	3.0
CCOc1ccc(C2CC(c3ccc(OC)cc3)n3nc(N)nc3N2)cc1 (configuration not stated)	-4.2	8.7
CCOc1cc(/C=C2/C(=O)ON=C2C)ccc1OCc1cccc(Cl)c1	-5.6	99.0*
Fc1ccc(C2Nc3ccc(OC(F)(F)F)cc3C3C=CCC32)cc1 (configuration not stated)	.	37.4
O=C1Nc2ccc(Br)cc2/C1=C/c1ccco1	-5.0	72.0*
CNC(=O)N1CCCC(c2cccc(C(=O)N3CCN(c4ccccc4C)CC3)c2)C1 (configuration not stated)	-7.0	38.6
COc1cccc(C2CC(c3cccc(Br)c3)Nc3ncnn32)c1OC (configuration not stated)	-1.6	68.0*
Cc1ccc(OCC(=O)N2CCCC2c2nc(-c3cccc(C)c3)no2)cc1 (configuration not stated)	-0.2	80.4*
CCC(=O)N1CCc2cc(OC)c(OC)cc2C1COc1ccc(OC)cc1 (configuration not stated)	2.0	1.6
COCCOc1ncc(NC(=O)CSCC(=O)O)cc1C(F)(F)F	-7.9	.
COc1ccc(-n2nc(C(=O)NCC(=O)O)c3ccccc3c2=O)cc1	-3.0	-1.0
COc1cccc(/C=C2/C(=O)N(c3ccc(Cl)c(Cl)c3)N=C2C)c1O	-5.3	60.0*
Cc1ccc(C(=O)Nc2cnc(N3CCCCC3)nc2)cc1F	-1.9	-4.3
O=S(=O)(Nc1ccc(S(=O)(=O)Nc2ccc(Cl)cc2)cc1)c1ccccc1	4.7	1.6
CC1(C)CC(=O)C(C(c2ccc(Cl)cc2)C2C(=O)CC(C)(C)CC2=O)C(=O)C1	-5.0	1.0
COc1ccc(OC)c(-c2c(C)c3cc(OCC#N)ccc3oc2=O)c1	-0.3	3.8
COc1cc(C2C3=C(CC(C)(C)CC3=O)Nc3ccccc3N2C(C)=O)cc([N+](=O)[O-])c1O (configuration not stated)	0.8	7.0
CC(=O)C(N=Nc1cc(F)c(Br)cc1F)=C(C)O	-12.6	.
Cc1ccc(-c2nc(N3CCC(C(N)=O)(N4CCCCC4)CC3)c3ccccc3n2)cc1	-3.0	53.0*
COc1cc(OC)cc(-c2nc3n(n2)C(c2ccccc2)C2=C(CCCC2=O)N3)c1 (configuration not stated)	2.2	22.8
SMILES	Pf apPOL inh	mHTT-CaM PPI inh
CCCC1c2ccc(C)n2CCN1C(=O)NCc1cccc(OC)c1 (configuration not stated)	-4.8	-0.5
O=C(c1ccc(OCC2CCCN(C(=O)c3c(F)cccc3F)C2)cc1)N1CCOCC1 (configuration not stated)	-4.3	-0.4
Nc1nnc(CCCn2c(-c3nonc3N)nc3ccccc32)s1	-5.3	2.0
COc1cc(CN2COc3ccc4c(c3C2)OC(=Cc2ccccc2)C4=O)cc(OC)c1OC	-16.0	11.5
COc1ccc(C(CC(=O)N2CCCC2)c2c(O)cc(OC)cc2OC)cc1 (configuration not stated)	0.9	10.5
COc1ccccc1CNc1ccc2c(c1)ncn2-c1ccccc1OC	0.6	62.0*
CC(=O)Nc1cccc(-c2nnc(SCC(=O)Nc3ccc(F)cc3)n2C)c1	-0.3	-5.3
CCSc1nnc(NC(=O)Cc2csc(NC(=O)c3cnccn3)n2)s1	44.3	88.4*
Cc1ccc(N2CCC(NS(=O)(=O)c3cccc(F)c3)C2=O)cc1 (configuration not stated)	1.8	-10.8
CC1C(=O)N(Cc2cn(CCC3OCCO3)nn2)CCS(=O)(=O)N1Cc1ccc(-c2ccc(Cl)c(Cl)c2)cc1 (configuration not stated)	-16.5	95.5*
C[C@@H]1C(c2cccc(Cl)c2)=NN(c2ccc(Br)cc2)[C@H]1C(=O)N1CCOC1=O	-0.7	57.2*
CCCOc1ccc(/C=C2\C(=O)ON=C2C)cc1OCC	1.4	85.0*
Cc1ccc(S(=O)(=O)N2CCCC(C)(C(=O)NCc3ccc(F)cc3)C2)cc1C (configuration not stated)	-0.9	89.1*
